We go through 16 compounds from PubChem BioAssay.

Active and inactive are the calls of the source.

For test [1], the system named is Wnt5a (protein binding on small-molecule microarray). The experiment in a line: Wnt5a binders on small-molecule microarray, primary screen, biophysical, 635/667 nm fluorescence (AID 1142).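 Further: fluorescence read at 667 nm with signal to noise per printed feature.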 Particulars: 635 nm fluorescence, higher = more signal.
Test [2] is described as follows: cell viability in Huh7 cells, primary screen, cytotoxicity control for HCV replication inhibitor project, CellTiter-Glo luminescence, basal, 48 h (AID 1143).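 Further: Huh7 hepatoma cells carrying a hepatitis C replication reporter with no stimulus; test concentration not given here.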 Particulars: Huh7 HCV replicon, higher = more signal, called active from +8 up or from −8 down. In general terms: ATP-based viability assays read luminescence as a measure of living cells.
Test [3] in a line: CREB reporter modulators without forskolin, primary screen, cell-based, PC12, CRE-LacZ reporter, unstimulated (AID 1145). The note with it: no forskolin, luminescence, 4.5 h, higher = more signal, called active from +8 up or from −8 down.
Test [4] is described as follows: CREB reporter modulators under forskolin, primary screen, cell-based, PC12, CRE-LacZ reporter, forskolin-stimulated (AID 1146).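 Further: PC12 cells with 6xCRE LacZ reporter stimulated by forskolin 10 µM; beta-galactosidase reporter signal reflecting CREB driven transcription.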 The note with it: luminescence, 4.5 h, higher = more signal, called active from +8 up or from −8 down.
Test [5] deals with Streptavidin (Streptomyces avidinii) (UniProt P22629). Nature of the test: streptavidin binders on small-molecule microarray, primary screen, artefact control for SMM compound annotation, biophysical, 635/667 nm fluorescence (AID 1147).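 Further: signal reflects streptavidin binding to arrayed compounds as a control protein.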 The note with it: streptavidin binding, higher = more signal.
A short description of test [6]: small-molecule binders of probe aInhba, primary screen, biochemical, small-molecule microarray, 635/667 nm fluorescence (AID 1148).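 Further: score merges 667nm spot fluorescence with signal-to-noise for antibody binding to printed compounds.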 Particulars: higher = more signal.
Test [7] concerns the target Torsin-1A (Homo sapiens) (UniProt O14656). The experiment in a line: torsin A binders from cell lysate, primary screen, small-molecule microarray, wild-type, 635/667 nm (AID 1149). Particulars: COS7 hTOR1A-WT lysate, 635 nm fluorescence, higher = more signal.
Test [8] shares this target. Nature of the test: small-molecule binders of mutant TOR1A in lysate, primary screen, cell lysate, small-molecule microarray, COS7 lysate, 635/667 nm fluorescence (AID 1150).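 Further: score pools 667 nm emission and signal to noise measuring lysate protein binding.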 Particulars: COS7 hTOR1A mutant lysate, 635 nm fluorescence, higher = more signal.
Test [9] has as its system Sonic hedgehog protein (Shh). The experiment in a line: small-molecule binders of Shh protein, primary screen, biochemical, small-molecule microarray, 635/667 nm fluorescence (AID 1151).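 Further: Shh protein binding to compounds spotted on small-molecule microarray slides; score combines spot fluorescence intensity with signal-to-noise across triplicate slides.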 Particulars: small-molecule microarray binding, 635 nm fluorescence; higher = more signal.

Streptavidin (Streptomyces avidinii), sequence (P22629 whole entry, looked up): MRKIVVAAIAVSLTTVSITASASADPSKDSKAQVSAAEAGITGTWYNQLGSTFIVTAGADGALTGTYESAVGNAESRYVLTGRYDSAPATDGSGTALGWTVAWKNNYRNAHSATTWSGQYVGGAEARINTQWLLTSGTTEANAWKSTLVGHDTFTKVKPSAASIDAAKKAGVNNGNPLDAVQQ
Torsin-1A (Homo sapiens), sequence (O14656 whole entry, looked up): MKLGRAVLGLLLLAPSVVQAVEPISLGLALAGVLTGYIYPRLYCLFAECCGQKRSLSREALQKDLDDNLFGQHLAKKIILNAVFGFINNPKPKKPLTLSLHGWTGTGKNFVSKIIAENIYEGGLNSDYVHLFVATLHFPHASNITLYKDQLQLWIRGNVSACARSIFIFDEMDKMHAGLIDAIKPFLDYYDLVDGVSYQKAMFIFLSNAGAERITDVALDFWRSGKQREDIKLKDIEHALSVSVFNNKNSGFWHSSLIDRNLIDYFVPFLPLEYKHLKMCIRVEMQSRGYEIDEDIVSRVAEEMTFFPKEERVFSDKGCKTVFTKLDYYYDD

Take `O=C(O)[C@@H]1Cc2c([nH]c3ccccc23)[C@@H](c2ccccc2)N1`: the composite z-score in test [1] is 0.019; in [5], 0.29; in [6], -0.164; in [7] it was 0.589; in [8], 0.409; in test [9] it was 0.371. The z-score in test [2] is -0.691 (inactive); in [3] it was 0.109 (inactive); in test [4], -1.69 (inactive).

In the case of `C=CCC1=C[C@H]2[C@H]([C@@H]3C=C[C@]2(CC=C)C(=O)[C@]32CO2)[C@@]2(CO2)C1=O`, the composite z-score in test [1] is 0.123; in test [5] it was 0.843; in [6] it was -0.0021; in test [7], 0.919; in test [8], -0.0031; in test [9], 2.11. The z-score in test [2] is -3.26 (inactive); in [3], 2.21 (inactive); in test [4], 1.62 (inactive).

Regarding `CC(C)CN1C(=O)[C@@]2(Cc3ccccc31)c1ccccc1C(=O)N(C1CCCCC1)[C@H]2c1ccc(CO)cc1`, the composite z-score in test [1] is -0.194; in [5] it was -1.12; in [6], -0.208; in [7], -0.475; in [8], -0.488; in test [9], -0.264. Moreover, the z-score in [2] was -2.02 (inactive); in [3] it was -0.152 (inactive); in test [4], -0.876 (inactive).

For the compound `C[C@@H]1C=CCC(=O)OC[C@H]2O[C@@H](C=C[C@@H]2O)[C@H](C)C=CCC(=O)OC[C@H]2O[C@H]1C=C[C@@H]2O`, the composite z-score in [1] was found to be 0.375; in [5], 0.412; in test [6], 0.357; in test [7], 0.997; in test [8], 0.515; in [9], 2.24. The z-score in [2] was -5.78 (inactive); in test [3], 0.247 (inactive); in test [4], -0.724 (inactive).

For the compound `CN(C)CCCC[C@@H]1NC(=O)[C@@H]2C[C@H](C(=O)NCCCCCNC(=O)CS)[C@H](c3ccc(O)cc3)N2C1=O`, the composite z-score was found to be 0.202 in test [1]; 0.799 in [5]; 0.264 in test [6]; 1.4 in test [7]; 0.847 in [8]; 2.06 in [9]. Besides, the values for the z-score in [2], in test [3] and in [4] were 0.0694 (inactive), -0.667 (inactive) and -1 (inactive), respectively.

With `CO[C@H]1COC(=O)[C@@H](C)NC(=O)CC=C[C@@H](C)[C@H](OC)COC(=O)CC=C[C@@H]1C`, the composite z-score in test [1] was 0.0227; in test [5], 0.0569; in test [6] it was -0.39; in test [7] it was 1.45; in test [8], 1.69; in [9], 2.21. Further, the results for the z-score in [2], in test [3] and in test [4] were -2.38 (inactive), -0.747 (inactive) and -1.2 (inactive), respectively.

In the case of `Cc1ccc(N2C(=O)c3ccccc3[C@@H](C(=O)NCc3ccccc3)[C@@H]2c2ccc(CO)cc2)nc1`, the composite z-score was 0.0687 in test [1]; -0.524 in test [5]; 0.0028 in test [6]; 0.628 in [7]; 0.276 in [8]; 0.311 in test [9]. The z-score in test [2] was -1.54 (inactive); in test [3] it was -0.0888 (inactive); in [4], -1.02 (inactive).

Take `CCCC[C@H]1OB(O)C[C@H]2C1=C(COC)C[C@H]1C(=O)N(Cc3ccccc3)C(=O)[C@H]12`: the composite z-score in [1] was 0.192; in test [5], -0.098; in test [6], 0.124; in [7], -0.0377; in test [8], 0.37; in [9] it was 0.329. For the same compound, the z-score in test [2] is -0.273 (inactive); in test [3] it was 0.307 (inactive); in test [4], -1.76 (inactive).

For the compound `CSCC[C@@H]1NC(=O)CC=C[C@@H](C)COC(=O)[C@H](CCSC)NC(=O)CC=C[C@@H](C)COC1=O`, the composite z-score in test [1] is 0.119; in [5], -0.563; in [6], -0.146; in test [7] it was 0.138; in test [8] it was 0.291; in test [9] it was 0.493. For the same compound, the z-score in [2] was -3.38 (inactive); in test [3], -0.389 (inactive); in test [4], -0.837 (inactive).

For the compound `C[C@H]1COC(=O)[C@@H]2CCCN2C(=O)[C@@H](C)COC(=O)[C@@H]2CCCN2C1=O`, the composite z-score in test [1] is 0.0246; in test [5], -0.269; in test [6] it was 0.0086; in [7], -0.213; in [8], 0.25; in test [9], 0.355. Moreover, the z-score in test [2] was -0.0001 (inactive); in [3], 0.613 (inactive); in test [4], -0.881 (inactive).

Regarding `CC(C)[Si]1(C(C)C)O[C@@H](c2ccccc2)c2cc(C3CC3)nc(-c3ccc(Oc4ccccc4)cc3)c21`, the composite z-score in [1] was -0.217; in test [5], -0.646; in [6] it was -0.0082; in test [7], -0.617; in test [8] it was -0.0373; in test [9], -0.239. Further, the z-score in test [2] was -0.313 (inactive); in test [3], 0.0176 (inactive); in [4], -0.59 (inactive).

Turning to `COc1cccc([C@@H]2[C@@H](C)CC[C@H]3C(=O)N(C)[C@@H](C(C)C)C(=O)N23)c1`, the composite z-score is 0.0537 in [1]; 0.398 in test [5]; -0.0523 in test [6]; 0.798 in test [7]; 0.101 in test [8]; 0.39 in test [9]. In addition, the z-score in test [2] is -0.205 (inactive); in test [3], 2.9 (inactive); in test [4], -0.762 (inactive).

Consider `C=CC[C@]1(C(=O)OC)N=C(c2ccc(OCCCO)cc2)O[C@H]1c1ccccc1CN=[N+]=[N-]`, for which the composite z-score was 0.832 in test [1]; -1.12 in test [5]; 0.0232 in test [6]; 0.101 in test [7]; -0.0021 in test [8]; 0.0034 in [9]. Further, the z-score in test [2] was -3.72 (inactive); in [3] it was 5.1 (inactive); in test [4] it was -0.911 (inactive).

Take `Cc1ccc(S(=O)(=O)N[C@H]2COC(=O)CC=C[C@H](C)COC(=O)N[C@@H](C)C(=O)CC=C[C@@H]2C)cc1`: the composite z-score in test [1] was 0.177; in [5] it was -0.184; in [6], -0.142; in test [7] it was 0.771; in test [8], 0.555; in test [9], 1.01. In addition, the z-score in test [2] was -1.67 (inactive); in test [3] it was 1.6 (inactive); in test [4], -0.933 (inactive).

Consider `CC(C)CNC(=O)[C@@]1(C)c2ccccc2C(=O)N(Cc2ccc(OC(F)(F)F)cc2)[C@H]1c1ccc(CO)cc1`, for which the composite z-score was 0.12 in [1]; -1.12 in test [5]; -0.128 in [6]; -0.0233 in test [7]; 0.316 in [8]; -0.406 in test [9]. Also, the z-score was -1.65 (inactive) in test [2], 0.0279 (inactive) in [3] and -0.569 (inactive) in test [4].

Consider `CO[C@@H]1COC(=O)CC=C[C@@H](C)[C@H](OC)COC(=O)CC=C[C@H]1C`, for which the composite z-score in [1] was -0.0731; in [5] it was -0.428; in test [6], -0.253; in test [7] it was 0.685; in test [8] it was 0.349; in [9] it was 1.29. For the same compound, the results for the z-score in [2], in test [3] and in test [4] were -0.147 (inactive), -0.658 (inactive) and -0.82 (inactive), respectively.
